FLuc counter = qHTS profiling assay for firefly luciferase inhibitor/activator using purifed enzyme and Km concentrations of substrates (counterscreen for miR-21 project). AID 588342, 2011. hit rate 6.9% among 360,000. Potency, µM (titrated, usually from 57.5 µM), without a hit: at the top dose activity change, negative = inhibition, hits mostly inhibitors. purified FLuc, Km substrates, luminescence inhibition. Luciferin 4-monooxygenase (Photinus pyralis), P08659;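 further: plate controls were vehicle for no effect and reference inhibitor for full effect; nearly all actives have a fitted effect of over 55% in size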
Target sequence (P08659 whole entry, looked up): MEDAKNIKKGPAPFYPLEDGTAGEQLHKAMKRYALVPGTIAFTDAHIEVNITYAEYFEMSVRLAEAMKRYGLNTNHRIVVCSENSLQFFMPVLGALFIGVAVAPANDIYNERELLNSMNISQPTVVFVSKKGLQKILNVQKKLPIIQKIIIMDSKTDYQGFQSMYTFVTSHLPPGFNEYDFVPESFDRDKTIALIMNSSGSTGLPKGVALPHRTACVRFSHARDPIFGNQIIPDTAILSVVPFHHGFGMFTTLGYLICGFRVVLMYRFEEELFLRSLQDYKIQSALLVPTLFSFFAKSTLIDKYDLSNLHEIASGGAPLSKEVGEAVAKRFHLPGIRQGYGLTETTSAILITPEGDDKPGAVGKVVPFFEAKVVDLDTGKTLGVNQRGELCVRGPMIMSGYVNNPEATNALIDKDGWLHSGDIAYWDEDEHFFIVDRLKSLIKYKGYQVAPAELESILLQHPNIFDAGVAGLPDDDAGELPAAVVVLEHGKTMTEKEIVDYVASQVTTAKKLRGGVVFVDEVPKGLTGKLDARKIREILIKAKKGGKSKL
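Biochemical qHTS of compounds, final roughly 60 µM downward over six points, against 10 nM purified firefly luciferase using Km concentrations of substrates (10 uM D-luciferin, 10 uM ATP) in Tris acetate pH 7.5 buffer; luminescence output.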
ELG1 repair inh = qHTS screen for small molecules that inhibit ELG1-dependent DNA repair in human embryonic kidney (HEK293T) cells expressing luciferase-tagged ELG1. HEK293T ELG1-luciferase reporter, luminescence, 16 h; DNA damage induced by 5-fluorouridine. Potency, µM (highest dose often 46.1 µM), without a hit: at the highest dose activity change, negative = inhibition, actives largely listed as inhibitors. hit rate 2.3% among 330,000. AID 504467, 2011; further: on the % scale 0 is the no-effect control and ±100 the full control effect; nearly all actives have a fitted effect of over 55% in size
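HEK293T cells expressing luciferase-tagged ELG1 (2,000/well) received 5-Fluorouridine plus compound or DMSO for 16 hr at 37 °C. Luciferase was read by ONE-Glo luminescence after 30 min at room temperature.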
NPC1 promoter act = qHTS Assay for NPC1 Promoter Activators. Huh7 NPC1 promoter luciferase reporter, 24 h. Potency, µM (highest dose often 9.22 µM), without a hit: at the highest dose activation, actives largely listed as activators. hit rate 2.4% among 320,000. AID 485313, 2010; further: % of control where 0% means no effect; nearly all actives have a fitted effect of over 60% in size
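Luminescence read-out of NPC1 promoter-driven luciferase in stably transfected Huh7 cells; compounds delivered in DMSO and left 24 h at 37C, 5% CO2, qHTS titration format.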
Rab9 prom act = qHTS Assay for Rab9 Promoter Activators; Huh7 Rab9 promoter-luciferase reporter, luminescence, 24 h; hit rate 2.8% among 320,000; Potency, µM (doses to about 9.22 µM), for the others: top-dose activation, negative = inhibition, actives largely listed as activators; AID 485297, 2010; further: % of control where 0% means no effect; nearly all actives have a fitted effect of over 60% in size
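Quantitative HTS format; Huh7 Rab9-luciferase reporter cells (1500/well) receive compound 2 h post-plating, incubate 24 h at 37 °C, then get luciferase reagent for 10 min before luminescence reading.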
ELG1 genotox = qHTS screen for small molecules that induce genotoxicity in human embryonic kidney (HEK293T) cells expressing luciferase-tagged ELG1; Potency, µM (doses to about 46 µM), for inactives: top-dose activity change, positive = activation, usual class: activators; AID 504466, 2011; HEK293T ELG1-luciferase reporter, luminescence, 16 h; hit rate 1.3% among 330,000; further: % of control where 0% means no effect; nearly all actives have a fitted effect of over 60% in size
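Cells (2,000/well) expressing the ELG1-luciferase fusion are dosed by pin tool and kept 16 hr at 37 °C, 5% CO2. Signal comes from ONE-Glo luciferase reagent after 30 min at room temperature.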
SMN2 splice enh = qHTS Assay for Enhancers of SMN2 Splice Variant Expression. hit rate 2.8% among 210,000. Potency, µM (top dose mostly 46.1 µM), for the others: at the highest dose activity change, positive = activation, hits mostly activators. HEK293 SMN2-luciferase splicing reporter, luminescence, 30-36 h; further: % of control where 0% means no effect; nearly all actives have a fitted effect of over 55% in size
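HEK293 cells carry an SMN2 minigene-luciferase reporter in which exon 7 inclusion puts luciferase in frame. Cells were seeded at 2000 cells/well, attached for 10-12 hours, then exposed to compounds for 30-36 hours at 37C before ONE-Glo luminescence.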
* marks the source's active call; other numbers are inactive results; u = inconclusive; x = no result given; [ ] = remark or other dose. Most compounds without a hit are left out; they make up all but 9.4% or so of the library. The call rests on the fitted dose curve; in most records, active means well fitted curve in the direction sought with a large enough effect; inconclusive means small, poorly fitted or top-dose-only effect, or another doubt; inactive means no such curve, though single readings can be large; an effect the other way counts as inactive or inconclusive. Potency means the concentration at half of the fitted maximal effect.

SMILES | FLuc counter | ELG1 repair inh | NPC1 promoter act | Rab9 prom act | ELG1 genotox | SMN2 splice enh
COc1cccc([C@@H]2Oc3ccc(OC)cc3C(=O)[C@H]2O)c1 | -23% | u | u | u | 7.3µM* | 5µM*
Cc1ccccc1/C=N/Nc1nc2ccccc2c(=O)n1O | 15µM* | 26% | 13% | 7% | 17% | x
Cc1ccc(C)c(OCCOCCn2c(-c3ccc(Br)cc3)nc3ccccc3c2=O)c1C | 2% | x | x | x | x | 7%
Cc1cc(Br)ccc1NC(=O)CSc1c2c(nc3ccccc13)CCC2 | -12% | x | x | x | x | -34%
O=C(C1CCCN(S(=O)(=O)Cc2ccccc2)C1)N1CCc2ccccc21 (configuration not stated) | -1% | 26µM* | -1% | 0% | -13% | -12%
CC(=O)Nc1ccc(OCC(=O)Nc2ccc(Cl)c(S(=O)(=O)N3CCOCC3)c2)cc1 | x | 5.8µM* | x | x | -10% | x
O=C(c1ccc(Cl)cc1)N1CCN(C(=O)c2ccco2)CC1 | -6% | 10% | -5% | -3% | 2% | -6%
CCOc1ccccc1CNC(=O)c1cnc2sc(N(CC)CC)nn2c1=O | -16% | x | x | x | x | x
CCN1C(=O)c2ccc(C(=O)Nc3nccs3)cc2C1=O | u | 1% | 0% | -3% | 0% | 2%
CCN(c1ccccc1)S(=O)(=O)c1ccc(OC)c(NC(=O)Cc2ccccc2OC)c1 | 0% | -24% | -7% | -6% | -1% | x
Cc1ccc(C2CC(=O)n3nc(-c4ccc(Cl)cc4)nc3S2)cc1 (configuration not stated) | u | x | x | x | x | -7%
c1coc(CSc2ncnc3c2oc2ccccc23)c1 | 19µM* | u | 8% | 27% | u | x
Cc1ccsc1/C=N/NC(=O)c1cccs1 | 11µM* | u | u | u | u | x
COc1ccc2cc(CNc3ccc(C)cc3)c(=O)n(CC(=O)Nc3ccc(OC)c(Cl)c3)c2c1 | 1% | x | x | x | x | x
COc1ccc(OC)c(-c2csc(-c3c(N)c(C(=O)c4ccc(Cl)cc4)n4ccccc34)n2)c1 | 2% | x | x | x | x | 1%
COc1ccccc1N(C)S(=O)(=O)c1ccc(C(=O)Nc2ccncc2)cc1 | 2% | 12µM* | 2% | -2% | -7% | x
Cc1ccc2c(c1)N=C(c1ccc(Cl)cc1)CO2 | 1.7µM* | u | 3.5µM* | 2.5µM* | u | 22µM*
CC(=O)c1sc(NC(=O)c2cc(S(=O)(=O)N3CCOCC3)ccc2F)nc1C | x | u | 0% | -8% | 0% | x
COC(=O)[C@@H]1[C@@H]2C[C@H]3c4[nH]c5ccccc5c4CCN3C[C@@H]2CC[C@@H]1O | x | x | x | x | x | -8%[9.22 µM]
Cc1cc(NC(=O)Nc2ccccc2F)ccc1Br | 2.4µM* | u | 1.4µM* | 1.3µM* | u | x
CCOCCCNC(=O)NC(CCC(C)C)c1c(-n2cccc2)sc2c1CCN(C)C2 (configuration not stated) | -4% | x | x | x | x | x
COC(=O)Nc1nnc(/C=C/c2ccccc2)s1 | 5.4µM* | u | 19% | 22% | u | 20µM*
COc1ccccc1/C=C/C=N/NC(=O)c1cnccn1 | u | u | 14% | 23% | 13% | x
COc1ccc(/C=C/C(=O)Oc2cc(O)cc(O)c2)cc1 | 15µM* | -13% | -3% | -1%[1.84 µM] | -1% | x
COc1ccccc1C(=O)Nc1nnc(S(=O)(=O)N2CCCCC2)s1 | -10% | u | 0% | 2% | 4% | x
CC1(C)CC(=O)c2cc(OCC(=O)N3CCN(c4ccccc4F)CC3)ccc2O1 | 0% | -1% | 2% | -4% | -11% | -17%
CCCCN(CC)c1nc(-c2ccncc2)nc2ccccc12 | -1% | 23µM* | 4% | 5% | -25% | -7%

High-throughput results from PubChem.
